From PubChem BioAssay (NCI)
Compounds without any hit were thinned out: in the full panel of roughly 83,000, 20% have a hit.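 Cell lines were cultured in 96-well plates, exposed to a single compound concentration, and assessed for percent growth 48 hours later.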 A number with no mark means an inactive call. Calls of active or inactive are those of the source. How the source made its calls: active means growth percent below 10; inactive means the rest.

Key:
Assay in all cases: NCI-60 one-dose screen, 48 h (100 = growth as untreated, 0 = no growth, -100 = all killed)
Details in all cases: 10 µM unless noted
[1] = system: RPMI-8226 leukemia
[2] = system: OVCAR-8 ovarian
[3] = system: OVCAR-5 ovarian
[4] = system: OVCAR-4 ovarian
[5] = system: SK-OV-3 ovarian
[6] = system: IGROV1 ovarian
[7] = system: OVCAR-3 ovarian
[8] = system: HS 578T breast
[9] = system: NCI/ADR-RES ovarian
[10] = system: T-47D breast

Cc1cc(C)n2nc(SCC(=O)Nc3sc4c(c3C(N)=O)CCC4)nc2n1
growth [1]: 148%
growth [2]: 112%
growth [3]: 97.1%
growth [4]: 122%
growth [5]: 118%
growth [6]: -2.56% (active)
growth [7]: 123%
growth [8]: 121%
growth [9]: 102%

O=C1c2ccccc2C(=O)c2c1cccc2-n1nnc2ccccc21
growth [1]: 59.8%
growth [2]: 102%
growth [3]: 105%
growth [4]: 97.5%
growth [5]: 119%
growth [6]: 82.9%
growth [7]: 115%
growth [8]: 94.2%
growth [9]: 107%
growth [10]: 93.5%

CCC(C)CC(C)C(=O)c1c(O)ccn(OC)c1=O (configuration not stated)
growth [1]: 69.3%
growth [2]: 66.3%
growth [3]: 86.8%
growth [4]: 44.9%
growth [5]: 86.7%
growth [6]: 65%
growth [7]: 47.1%
growth [8]: 93.2%
growth [9]: 57.1%

NNC(=O)NO
growth [1]: 109%
growth [2]: 102%
growth [3]: 110%
growth [4]: 101%
growth [5]: 94.1%
growth [6]: 108%
growth [7]: 106%
growth [8]: 96.6%
growth [9]: 109%

COc1ccc(COC(C)=O)cc1
growth [1]: 103%
growth [2]: 106%
growth [3]: 98.1%
growth [4]: 120%
growth [5]: 113%
growth [6]: 142%
growth [7]: 110%
growth [8]: 105%
growth [9]: 116%
growth [10]: 102%

COC(=O)CCC1=C(C)C(C)=N/C1=C\c1[nH]c(-c2ccc[nH]2)cc1OC
growth [1]: -61.8% (active)
growth [2]: 5.55% (active)
growth [3]: 22.7%
growth [4]: 11.8%
growth [5]: 16.2%
growth [6]: 18.4%
growth [7]: -34.5% (active)
growth [8]: -6.06% (active)
growth [9]: 6.26% (active)
growth [10]: 7.35% (active)

CCCOc1ccc2c(c1)CC[C@@H]1[C@@H]2CC[C@@]2(C)[C@H]1CC[C@]2(C)O
growth [1]: 56.5%
growth [2]: 74%
growth [3]: 76.7%
growth [4]: 81%
growth [5]: 75.3%
growth [6]: 118%
growth [7]: 104%
growth [8]: 85%
growth [9]: 79.7%
growth [10]: 83.4%

O=C(CSc1nnc(Nc2ccccc2)s1)NCCc1ccc(F)cc1
growth [1]: 145%
growth [2]: 117%
growth [3]: 92.9%
growth [4]: 102%
growth [5]: 113%
growth [6]: -2.38% (active)
growth [7]: 113%
growth [8]: 119%
growth [9]: 99.3%

Cc1cc2c(C#N)n3c(c2cc1C)C(=O)C(c1ccccc1)Oc1ccccc1-3 (configuration not stated)
growth [1]: 29.6%
growth [2]: 23.6%
growth [3]: 48.6%
growth [4]: 22.4%
growth [5]: 39.6%
growth [6]: 48.8%
growth [7]: 25.3%
growth [8]: 46.2%
growth [9]: 25.8%
growth [10]: 15.2%

O=C1/C(=C/c2ccc([N+](=O)[O-])o2)Oc2ccc(Br)cc21
growth [1]: 84.2%
growth [2]: 6.99% (active)
growth [3]: 105%
growth [4]: 5.15% (active)
growth [5]: 92.1%
growth [6]: -17.9% (active)
growth [7]: -43.1% (active)
growth [8]: 106%
growth [9]: 98.3%

O=C(C=C=Nc1ccccc1)C(=O)N=C=Cc1ccccc1
growth [1]: -59.5% (active)
growth [2]: 60.8%
growth [3]: 75.5%
growth [4]: 50.6%
growth [5]: 107%
growth [6]: 51.5%
growth [7]: 13.5%
growth [8]: 94.8%
growth [9]: 65.5%

Cc1nnc(Nc2ccc(NC(=O)Nc3ccc(Cl)cc3)cc2)c2ccccc12
growth [1]: -11.9% (active)
growth [2]: 31.4%
growth [3]: 72.8%
growth [4]: 42.6%
growth [5]: 66.4%
growth [6]: 62%
growth [7]: 44.4%
growth [8]: 3.43% (active)
growth [9]: 45.1%

O=C(C(=O)N1CCOCC1)c1ccc(OC2OC(CO)C(O)C(O)C2O)cc1 (configuration not stated)
growth [1]: 111%
growth [2]: 100%
growth [3]: 98.2%
growth [4]: 116%
growth [5]: 100%
growth [6]: 117%
growth [7]: 110%
growth [8]: 125%
growth [9]: 113%
growth [10]: 96%

S=c1[nH]nc2sc3ccccc3n12
growth [1]: 105%
growth [2]: 107%
growth [3]: 108%
growth [4]: 103%
growth [5]: 109%
growth [6]: 96.9%
growth [7]: 119%
growth [8]: 114%
growth [9]: 112%

CCCc1nn(C)c2c(=O)[nH]c(-c3cc(S(=O)(=O)N4CCN(C)CC4)ccc3OCC)nc12
growth [1]: 101%
growth [2]: 109%
growth [3]: 95.6%
growth [4]: 111%
growth [5]: 100%
growth [6]: 112%
growth [7]: 111%
growth [8]: 104%
growth [9]: 90.2%

CCCCCCCCCCSc1ncnc2nc[nH]c12
growth [1]: 51.4%
growth [2]: 67.5%
growth [3]: 101%
growth [4]: 61.3%
growth [5]: 85%
growth [6]: 75.1%
growth [7]: 71.1%
growth [8]: 91.4%
growth [9]: 54.5%

Cc1c(NCc2nnc3n(Cc4ccccc4)c(=O)c4c5c(sc4n23)CCCC5)c(=O)n(-c2ccccc2)n1C
growth [1]: 97.5%
growth [2]: 86.3%
growth [3]: 107%
growth [4]: 74.7%
growth [5]: 120%
growth [6]: 79.2%
growth [7]: 87.3%
growth [8]: 90.7%
growth [9]: 85.6%
growth [10]: 84%

COc1cc(C2CC(=O)Nc3c2cc(Br)c2ccccc32)cc(Br)c1OC (configuration not stated)
growth [1]: 43.3%
growth [2]: 31.7%
growth [3]: 76.2%
growth [4]: -64.2% (active)
growth [5]: -15.1% (active)
growth [6]: 26.7%
growth [7]: -13% (active)
growth [8]: 39.6%
growth [9]: 6.65% (active)

COc1cc([C@@H]2c3cc4c(cc3C(O[C@@H]3O[C@@H]5CO[C@@H](c6cccs6)OC5[C@H](O)[C@H]3O)C3COC(=O)[C@@H]32)OCO4)cc(OC)c1O (some centres not stated)
growth [1]: -20.8% (active)
growth [2]: -43% (active)
growth [3]: -9.71% (active)
growth [4]: 13.8%
growth [5]: -13.6% (active)
growth [6]: -5.65% (active)
growth [7]: -54% (active)
growth [8]: -3.69% (active)
growth [9]: 60.3%

CN(CCOc1ccc(CC2SC(=O)NC2=O)cc1)c1ccccn1 (configuration not stated)
growth [1]: 104%
growth [2]: 91.9%
growth [3]: 95.2%
growth [4]: 110%
growth [5]: 106%
growth [6]: 97.9%
growth [7]: 110%
growth [8]: 100%
growth [9]: 101%

COc1ccc2c(c1)C(=O)/C(=C/c1ccc([N+](=O)[O-])s1)O2
growth [1]: -12% (active)
growth [2]: -5.24% (active)
growth [3]: 32.9%
growth [4]: -45% (active)
growth [5]: 74.6%
growth [6]: -58.3% (active)
growth [7]: -35.7% (active)
growth [8]: -6.61% (active)
growth [9]: 27.3%

C=CCCCCCCCCC(=O)[O][Sn]([CH2]CCC)([CH2]CCC)[CH2]CCC
growth [1]: -27.3% (active)
growth [2]: -74.2% (active)
growth [3]: -89.4% (active)
growth [4]: -96.7% (active)
growth [5]: -98.8% (active)
growth [6]: -72.9% (active)
growth [7]: -97.9% (active)
growth [8]: -46.4% (active)
growth [9]: -90.3% (active)
growth [10]: -71.5% (active)

O=C1c2ccccc2-c2c1nc1ccccc1[n+]2[O-]
growth [1]: 106%
growth [2]: 108%
growth [3]: 94.9%
growth [4]: 115%
growth [5]: 102%
growth [6]: 99.9%
growth [7]: 107%
growth [8]: 106%
growth [9]: 105%

O=C(c1nn(-c2ccc(Cl)cc2)cc1O)n1nc(C(F)(F)F)cc1-c1ccccc1
growth [1]: -10.4% (active)
growth [2]: 22.9%
growth [3]: 58.7%
growth [4]: 29.2%
growth [5]: 23.2%
growth [6]: 34.9%
growth [7]: -1.65% (active)
growth [8]: 15.8%
growth [9]: 19.4%

COC(=O)[C@]12CC[C@@H](C)[C@H](C)[C@@H]1C1=CC[C@@H]3[C@@]4(C)C=C(O)C(=O)[C@@]5(C)COC(=C54)C[C@@]3(C)[C@]1(C)CC2
growth [1]: -56.5% (active)
growth [2]: -20.5% (active)
growth [3]: -26.9% (active)
growth [4]: -39.1% (active)
growth [5]: -20.8% (active)
growth [6]: -23.5% (active)
growth [7]: -92% (active)
growth [8]: -18.8% (active)
growth [9]: -42.8% (active)

CN=C(NC)N/N=C(C)\C=N\NC(=NC)NC
growth [1]: 127%
growth [2]: 102%
growth [3]: 116%
growth [4]: 112%
growth [5]: 101%
growth [6]: 112%
growth [7]: 107%
growth [8]: 102%
growth [9]: 107%
growth [10]: 109%

O=C(Nc1ccc(C2=NCCCN2)cc1)Nc1ccc(C2=NCCCN2)cc1
growth [1]: 53.2%
growth [2]: 89%
growth [3]: 101%
growth [4]: 64%
growth [5]: 110%
growth [6]: 110%
growth [7]: 99.4%
growth [8]: 79.5%
growth [9]: 94.4%

COC(=O)C[C@@H]1CC=CC(=O)/C1=C(O)/C=C/c1ccccc1
growth [1]: 31.3%
growth [2]: 10.6%
growth [3]: -83.8% (active)
growth [4]: -10.7% (active)
growth [5]: 32.6%
growth [6]: -72.9% (active)
growth [7]: -92.5% (active)
growth [8]: 12.5%
growth [9]: 17.6%
growth [10]: -6.15% (active)

COc1ccc(-c2csc(NC(=O)c3cc(OC)c(OC)c(OC)c3)n2)cc1
growth [1]: 92.7%
growth [2]: 97.2%
growth [3]: 103%
growth [4]: 96.8%
growth [5]: 101%
growth [6]: 100%
growth [7]: 105%
growth [8]: 96.4%
growth [9]: 115%
growth [10]: 94.8%
